From PubChem BioAssay (Tox21)
Results filed as inconclusive are left out. Calls of active or inactive are those of the source. Unless noted, calls follow the shape of the dose curve; as a rule, active = well fitted curve in the direction sought with a large enough effect in the repeat runs; inconclusive = weak or mixed curves; inactive = no such curve, though single readings can be large; an effect the other way counts as inactive or inconclusive.

Legend:
[1] = target: Retinoic acid receptor RXR-alpha (Homo sapiens) (UniProt P19793); experiment: qHTS assay to identify small molecule agonists of the RXR signaling pathway (AID 1159527; calls by dose curve; also: nearly all actives have a fitted effect of over 35% in size; also: potency is read from the fitted curve at half-maximal effect)
Chain of Retinoic acid receptor RXR-alpha (Homo sapiens) (P19793 whole entry, looked up): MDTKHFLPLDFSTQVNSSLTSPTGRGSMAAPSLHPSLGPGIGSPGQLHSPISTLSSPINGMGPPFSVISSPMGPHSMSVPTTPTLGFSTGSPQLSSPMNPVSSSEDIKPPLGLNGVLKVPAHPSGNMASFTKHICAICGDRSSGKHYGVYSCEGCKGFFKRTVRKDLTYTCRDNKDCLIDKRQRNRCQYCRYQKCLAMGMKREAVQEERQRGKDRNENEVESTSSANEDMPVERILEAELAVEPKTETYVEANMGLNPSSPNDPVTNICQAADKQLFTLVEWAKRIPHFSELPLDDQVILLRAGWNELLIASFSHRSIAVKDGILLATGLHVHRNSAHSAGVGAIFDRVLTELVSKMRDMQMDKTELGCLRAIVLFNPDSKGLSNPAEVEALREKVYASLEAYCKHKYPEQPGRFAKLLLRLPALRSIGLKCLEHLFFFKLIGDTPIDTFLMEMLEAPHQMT
Outline: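 Agonist mode; 9-cis retinoic acid positive control. HEK 293T UAS-bla reporter cells, 2% charcoal-stripped FBS, 16 hr compound exposure at 37 C/5% CO2. LiveBLAzer B/G FRET substrate 2 hr RT; ex 405, em 460/530 nm.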

[2] = qHTS assay to identify small molecule agonists of the RXR signaling pathway - cell viability counter screen (AID 1159529); also: series mostly up to about 77 µM; nearly all actives have a fitted effect of over 50% in size
Outline: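 Luminescence from CellTiter-Glo (30 min, RT) measured viability in the same wells as the beta-lactamase reporter readout. Cells: GeneBLAzer RXR-alpha HEK 293T, 2% charcoal-stripped FBS. Compound exposure 16 hr, 37 C.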

[3] = qHTS assay to identify small molecule antagonists of the retinoid acid receptor (RAR) signaling pathway - cell viability counter screen (AID 1159551); also: nearly all actives have a fitted effect of over 35% in size
Outline: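 C3RL4 cells were seeded overnight at 37 C, then treated with compounds plus 1 uM (final) retinol for 6 h at 37 C. Viability was read as ATP by CellTiter-Glo luminescence after 30 min at room temperature.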

[4] = qHTS assay to identify small molecule antagonists of the retinoic acid receptor (RAR) signaling pathway (AID 1159552; also: nearly all actives have a fitted effect of over 50% in size)
Outline: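 Luminescence from a RARE luciferase reporter in C3RL4 cells served as read-out. Cells received compounds together with 1 uM final retinol and incubated 6 hr at 37 C before detection reagent was added for 30 min at room temperature.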

[5] = qHTS assay to identify small molecule agonists of the retinoic acid receptor (RAR) signaling pathway (AID 1159553); also: potency is read from the fitted curve at half-maximal effect
Outline: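 C3RL4 cells carrying a RARE luciferase reporter were plated overnight at 37 C, then exposed to compounds in DMSO for 6 hr at 37 C and 5% CO2. Luminescence was read 30 min after luciferase reagent addition at room temperature.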

[6] = qHTS assay to identify small molecule antagonists of the estrogen related receptor (ERR) signaling pathway from Tox21 library - cell viability counter screen (AID 1224834); also: nearly all actives have a fitted effect of over 30% in size
Outline: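 ERR reporter cells were plated 6 h before compound addition, then exposed to test compounds in DMSO for 17.5 h at 37 C. Viability was read as CellTiter-Fluor fluorescence after a 30-minute incubation at 37 C.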

[7] = target: Luciferin 4-monooxygenase (Photinus pyralis) (UniProt P08659); experiment: qHTS assay to identify small molecule inhibitors of firefly luciferase (AID 1224835); also: nearly all actives have a fitted effect of over 25% in size; also: potency is read from the fitted curve at half-maximal effect
Chain of Luciferin 4-monooxygenase (Photinus pyralis) (P08659 whole entry, looked up): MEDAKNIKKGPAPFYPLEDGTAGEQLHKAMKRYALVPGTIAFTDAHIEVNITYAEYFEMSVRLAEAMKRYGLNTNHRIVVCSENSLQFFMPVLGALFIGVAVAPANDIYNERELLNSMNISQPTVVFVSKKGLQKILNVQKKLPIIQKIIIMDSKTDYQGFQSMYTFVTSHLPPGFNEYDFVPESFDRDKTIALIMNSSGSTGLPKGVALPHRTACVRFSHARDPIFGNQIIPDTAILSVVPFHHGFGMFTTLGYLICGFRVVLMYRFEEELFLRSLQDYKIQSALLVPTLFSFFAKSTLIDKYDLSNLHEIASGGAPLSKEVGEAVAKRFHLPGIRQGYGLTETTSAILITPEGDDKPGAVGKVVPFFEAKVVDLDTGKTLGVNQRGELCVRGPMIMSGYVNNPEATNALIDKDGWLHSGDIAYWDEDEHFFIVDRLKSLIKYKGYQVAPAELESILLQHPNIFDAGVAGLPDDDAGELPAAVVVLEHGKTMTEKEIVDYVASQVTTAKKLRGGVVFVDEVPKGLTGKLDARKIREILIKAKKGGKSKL
Outline: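 Quantitative HTS format; KM concentrations of both substrates. Purified P. pyralis FLuc activity quantified from luminescence images.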

[8] = qHTS assay to identify small molecule agonists of the constitutive androstane receptor (CAR) signaling pathway - cell viability counter screen (AID 1224836); also: series mostly up to about 92 µM; nearly all actives have a fitted effect of over 45% in size
Outline: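 Viability read-out: CellTiter-Fluor fluorescence after 23 h compound exposure at 37 C/5% CO2 in double-stable HepG2-CYP2B6-hCAR cells, with PK11195 present at 0.75 uM final; compounds tested in 15-point titration.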

[9] = qHTS assay to identify small molecule antagonists of the constitutive androstane receptor (CAR) signaling pathway - cell viability counter screen (AID 1224837); also: series mostly up to about 92 µM; nearly all actives have a fitted effect of over 45% in size
Outline: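 HepG2 cells stably expressing hCAR and a CYP2B6-2.2kb reporter were plated and pre-incubated 4 hr at 37 C/5% CO2, then given compounds at 15 concentrations plus 50 nM CITCO (final). After 23 hr, viability was read by CellTiter-Fluor fluorescence.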

[10] = target: Nuclear receptor subfamily 1 group I member 3 (Homo sapiens) (UniProt Q14994); experiment: qHTS assay to identify small molecule antagonists of the constitutive androstane receptor (CAR) signaling pathway (AID 1224838); also: nearly all actives have a fitted effect of over 40% in size
Chain of Nuclear receptor subfamily 1 group I member 3 (Homo sapiens) (Q14994 whole entry, looked up): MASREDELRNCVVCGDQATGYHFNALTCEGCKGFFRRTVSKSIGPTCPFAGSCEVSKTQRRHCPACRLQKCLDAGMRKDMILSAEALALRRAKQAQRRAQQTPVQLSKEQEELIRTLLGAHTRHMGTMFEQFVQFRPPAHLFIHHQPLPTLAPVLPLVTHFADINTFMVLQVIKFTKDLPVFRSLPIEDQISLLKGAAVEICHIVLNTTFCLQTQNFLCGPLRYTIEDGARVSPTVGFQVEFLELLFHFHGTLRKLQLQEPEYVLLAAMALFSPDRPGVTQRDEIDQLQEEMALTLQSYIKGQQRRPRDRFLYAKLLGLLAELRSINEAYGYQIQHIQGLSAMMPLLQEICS
Outline: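 HepG2 cells stably co-transfected with hCAR and a CYP2B6-2.2kb luciferase reporter were seeded 4 h before compound addition at 15 concentrations. Cells were stimulated with 50 nM CITCO (final) for 24 h at 37 C; luciferase luminescence was then read.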

[11] = target: Nuclear receptor subfamily 1 group I member 3 (Homo sapiens) (UniProt Q14994); experiment: qHTS assay to identify small molecule agonists of the constitutive androstane receptor (CAR) signaling pathway (AID 1224839); also: nearly all actives have a fitted effect of over 15% in size; also: potency is read from the fitted curve at half-maximal effect;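 as to activation: HepG2 cells stably carrying human CAR and a CYP2B6 luciferase reporter; series mostly up to about 92 µM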
Outline: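 Luminescence read-out (ONE-Glo, 30 min, room temperature) from double-stable HepG2-CYP2B6-hCAR cells exposed 24 h to 15-point compound series in presence of 0.75 uM PK11195 final.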

[12] = qHTS assay to identify small molecule antagonists of the estrogen related receptor signaling pathway with the pleiotropic PPARgamma coactivator (PGC) from Tox21 10K library - cell viability counter screen (AID 1224840; active = well fitted cell-killing curve with a large enough effect in the repeat runs, not every such curve was filed as active; also: nearly all actives have a fitted effect of over 40% in size)
Outline: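 PGC/ERR cells were seeded at 2,000 cells/well and left 6 hours at 37 C/5% CO2 before pin-tool addition of compounds in DMSO. After 17.5 hours at 37 C, CellTiter-Fluor was added and fluorescence read 30 minutes later.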

[13] = target: Thyrotropin receptor (Homo sapiens) (UniProt P16473); experiment: qHTS assay to identify small molecule agonists of the thyroid stimulating hormone receptor (TSHR) signaling pathway (AID 1224843; calls by dose curve; also: nearly all actives have a fitted effect of over 45% in size)
Chain of Thyrotropin receptor (Homo sapiens) (P16473 whole entry, looked up): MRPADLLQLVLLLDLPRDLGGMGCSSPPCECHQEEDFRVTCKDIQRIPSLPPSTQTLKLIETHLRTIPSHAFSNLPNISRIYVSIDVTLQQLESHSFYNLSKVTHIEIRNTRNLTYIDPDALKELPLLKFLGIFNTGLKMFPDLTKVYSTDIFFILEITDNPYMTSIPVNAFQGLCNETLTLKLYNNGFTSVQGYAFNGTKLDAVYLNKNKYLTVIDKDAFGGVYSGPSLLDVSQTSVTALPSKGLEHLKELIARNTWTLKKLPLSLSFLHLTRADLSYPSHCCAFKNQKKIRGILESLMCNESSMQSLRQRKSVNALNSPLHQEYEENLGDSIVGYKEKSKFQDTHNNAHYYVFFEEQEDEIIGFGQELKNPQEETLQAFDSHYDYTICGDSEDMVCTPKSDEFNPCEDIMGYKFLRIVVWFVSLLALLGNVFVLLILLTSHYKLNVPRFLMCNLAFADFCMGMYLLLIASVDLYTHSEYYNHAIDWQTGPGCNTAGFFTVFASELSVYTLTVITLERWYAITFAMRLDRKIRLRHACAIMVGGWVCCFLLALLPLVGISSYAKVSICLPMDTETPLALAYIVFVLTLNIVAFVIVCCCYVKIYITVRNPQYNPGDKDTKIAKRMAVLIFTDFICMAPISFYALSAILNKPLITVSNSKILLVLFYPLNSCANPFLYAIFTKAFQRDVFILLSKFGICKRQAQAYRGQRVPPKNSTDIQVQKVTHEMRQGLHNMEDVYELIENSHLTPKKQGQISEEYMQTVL
Outline: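 Cell line HEK293 with TSHR; density 800/well. Exposure 30 min RT. Readout HTRF cAMP (cAMP-d2/anti-cAMP-cryptate), 1 h RT before reading.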

[14] = qHTS assay to identify small molecule agonists of the hypoxia (HIF-1) signaling pathway - cell viability counter screen (AID 1224844; calls by dose curve; also: nearly all actives have a fitted effect of over 50% in size)
Outline: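 HRE-bla ME-180 cells in medium with 0.5% dialyzed FBS were preincubated 5 hrs at 37C, exposed to compounds for 17 hrs, then viability was read as CellTiter-Glo luminescence after 30 min at room temperature, in the reporter wells.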

[15] = qHTS assay to identify small molecule agonists of H2AX (AID 1224845; active = well fitted activation curve with a large enough effect in the signal ratio in the repeat runs, not every such curve was filed as active; the % refers to the signal ratio)
Outline: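 Wild-type CHO-K1 cells plated overnight, then exposed 3 hr at 37C to compounds at 15 concentrations (0.76% DMSO). Lysed, then HTRF anti-pH2AX(S139)-cryptate/anti-H2AX-d2 detection after 24 hr at room temperature; emissions 665 and 620 nm.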

[16] = qHTS assay to identify small molecule agonists of the hypoxia (HIF-1) signaling pathway (AID 1224846; active = well fitted activation curve with a large enough effect in the signal ratio in the repeat runs, not every such curve was filed as active; the % refers to the signal ratio)
Outline: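 HRE-bla ME-180 cells (beta-lactamase reporter under hypoxia response element) were plated at 2,000 cells/well in medium with 0.5% dialyzed FBS, rested 5 hrs, then given compounds in DMSO for 17 hrs at 37C, 5% CO2. Reporter induction was read with CCF4-AM FRET substrate.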

[17] = qHTS assay to identify small molecule agonists of H2AX - cell viability counter screen (AID 1224847; calls by dose curve; also: top concentration of the series differs between compounds; nearly all actives have a fitted effect of over 30% in size)
Outline: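 CHO-K1 wt, 1000 cells/well, o/n 37C; cpds 15 conc, 3 h 37C, 0.76% DMSO; CellTiter-Glo, 30 min RT, luminescence.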

[18] = qHTS assay to identify small molecule agonists of the estrogen related receptor signaling pathway with the pleiotropic PPARgamma coactivator (PGC) from Tox21 10K library (AID 1224842); also: nearly all actives have a fitted effect of over 15% in size
Outline: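 PGC/ERR reporter cells (NTP line) were seeded 2,000 per well, rested 6 h at 37 C/5% CO2, then pin-dosed with compounds in DMSO for 18 h at 37 C; luciferase read by One-Glo luminescence after 30 min at room temperature.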

[19] = qHTS assay to identify small molecule antagonists of the estrogen related receptor (ERR) signaling pathway from Tox21 library (AID 1224848); also: nearly all actives have a fitted effect of over 50% in size; also: potency is read from the fitted curve at half-maximal effect
Outline: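 Screening used an ERR reporter line supplied by NTP, exposed for 18 h at 37 C to library compounds delivered in DMSO. Signal was luciferase luminescence developed with ONE-Glo at room temperature for 30 min.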

[20] = qHTS assay to identify small molecule antagonists of the estrogen related receptor signaling pathway with the pleiotropic PPARgamma coactivator (PGC) from Tox21 10K library (AID 1224841; call rule not given here)
Outline: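 PGC/ERR reporter cells were seeded at 2,000 cells/well and held 6 hours at 37 C/5% CO2 before pin-tool addition of compounds in DMSO. After 18 hours at 37 C, One-Glo was added and luminescence read after 30 minutes at room temperature.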

Measured: Potency

O=C(O)[C@H](O)c1ccccc1
not listed: [18] | [19] | [20]
inactive: all other assays above

O=C(CCCCC(=O)Nc1c(I)cc(I)c(C(=O)O)c1I)Nc1c(I)cc(I)c(C(=O)O)c1I
active: [19] 21.1 µM
not listed: [15] | [16] | [20]
inactive: all other assays above

c1ccc(B(c2ccccc2)c2ccccc2)cc1
active: [5] 54.4 µM | [7] 31.7 µM | [11] 48.5 µM
not listed: [13]
inactive: all other assays above

CCCCSCCCC
active: [1] 21.9 µM
not listed: [18] | [19] | [20]
inactive: all other assays above

CCCCOCC(C)O (configuration not stated)
not listed: [18] | [19] | [20]
inactive: all other assays above

C#CCN[C@@H]1CCc2ccccc21
not listed: [18] | [19] | [20]
inactive: all other assays above

CC(C)Nc1ccccc1
not listed: [18] | [19] | [20]
inactive: all other assays above

O=Cc1cc2ccccc2o1
not listed: [18] | [19] | [20]
inactive: all other assays above

CC(=O)Nc1ccc(OC(=O)c2ccccc2OC(C)=O)cc1
active: [5] 23.7 µM
not listed: [18] | [19] | [20]
inactive: all other assays above

CC(C)NC(=O)c1ccc(C=O)cc1
active: [5] 26.6 µM | [7] 17.4 µM
not listed: [18] | [19] | [20]
inactive: all other assays above

O=C=NCC1CCCC(CN=C=O)C1 (configuration not stated)
not listed: [17] | [18] | [19] | [20]
inactive: all other assays above

N#Cc1cscn1
not listed: [18] | [19] | [20]
inactive: all other assays above

O=C(CCCl)NCCc1ccccc1
not listed: [18] | [19] | [20]
inactive: all other assays above

CC1(C)Oc2ccc(C#N)cc2[C@@H](N2CCCC2=O)[C@@H]1O
not listed: [18] | [19] | [20]
inactive: all other assays above

CC(C)[C@H]1CC[C@H](C)C[C@@H]1O
not listed: [18] | [19] | [20]
inactive: all other assays above

N#Cc1ccccc1O
not listed: [17] | [18] | [19] | [20]
inactive: all other assays above
